{"source": "ChEMBL document CHEMBL1961873", "about": "“Compounds: GSK PKIS; Assays: Nanosyn kinase panel” (2012)", "data": [{"target": "Casein kinase I isoform gamma-1 (Homo sapiens) (UniProt Q9HCP0)", "sequence (Q9HCP0 whole entry, looked up, canonical isoform)": "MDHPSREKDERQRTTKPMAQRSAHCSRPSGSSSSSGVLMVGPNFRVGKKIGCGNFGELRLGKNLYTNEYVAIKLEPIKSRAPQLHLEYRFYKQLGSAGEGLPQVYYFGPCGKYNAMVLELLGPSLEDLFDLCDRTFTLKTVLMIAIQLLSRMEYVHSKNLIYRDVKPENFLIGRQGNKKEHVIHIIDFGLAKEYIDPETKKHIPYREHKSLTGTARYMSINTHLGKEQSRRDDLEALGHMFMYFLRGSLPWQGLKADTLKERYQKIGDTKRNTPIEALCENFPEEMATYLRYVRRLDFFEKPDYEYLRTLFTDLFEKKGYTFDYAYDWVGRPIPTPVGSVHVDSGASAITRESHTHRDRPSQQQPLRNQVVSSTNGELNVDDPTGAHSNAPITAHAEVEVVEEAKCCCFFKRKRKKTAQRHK", "details": "at 1 µM", "units": {"inhibition": "%"}, "values": [{"molecule": "CNC(=O)c1cncc(/C=C/c2c(C)cccc2C)c1", "inhibition": -2.08}, {"molecule": "CCC(=O)Nc1ccc(C)c(-c2ccc(C(=O)NCC3CC3)cc2)c1", "inhibition": 3}, {"molecule": "c1ccc(-c2n[nH]cc2-c2ccnc(-c3ccc(OCCN4CCOCC4)cc3)c2)nc1", "inhibition": -0.62}]}, {"target": "Casein kinase I isoform gamma-2 (Homo sapiens) (UniProt P78368)", "sequence (P78368 whole entry, looked up, canonical isoform)": "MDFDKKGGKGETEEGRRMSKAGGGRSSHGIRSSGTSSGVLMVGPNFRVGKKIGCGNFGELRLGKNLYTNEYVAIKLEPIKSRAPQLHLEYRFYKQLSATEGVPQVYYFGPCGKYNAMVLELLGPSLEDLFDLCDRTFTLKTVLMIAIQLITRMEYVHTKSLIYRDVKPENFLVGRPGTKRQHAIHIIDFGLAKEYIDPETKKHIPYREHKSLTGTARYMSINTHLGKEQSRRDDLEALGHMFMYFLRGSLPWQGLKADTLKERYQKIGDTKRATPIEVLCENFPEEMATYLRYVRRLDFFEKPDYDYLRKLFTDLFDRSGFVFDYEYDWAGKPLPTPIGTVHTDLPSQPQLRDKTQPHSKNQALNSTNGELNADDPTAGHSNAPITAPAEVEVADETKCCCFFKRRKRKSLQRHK", "details": "at 0.1 µM", "units": {"inhibition": "%"}, "values": [{"molecule": "NC(=O)c1cc(-c2ccncc2)cc(-c2ccccc2)c1N", "inhibition": 3.86}, {"molecule": "COc1cc2ncn(-c3cc(OCc4cccs4)c(C(N)=O)s3)c2cc1OC", "inhibition": -1.54}, {"molecule": "COc1ccc(C2=C(N3CCc4ccccc43)C(=O)NC2=O)cc1", "inhibition": 3.12}, {"molecule": "NS(=O)(=O)c1ccc(N/N=C2\\C(=O)Nc3ccc(C(=O)NCCCn4ccnc4)cc32)cc1", "inhibition": 4.43}, {"molecule": "O=C(Nc1n[nH]c2nc(-c3ccc(O)cc3)c(Br)cc12)C1CC1", "inhibition": 4.14}, {"molecule": "Clc1ccc(CNc2nccc(-c3cnn4ncccc34)n2)cc1", "inhibition": 1.44}, {"molecule": "CS(=O)(=O)CCNCc1ccc(-c2ccc3ncnc(Nc4ccc(OCc5ccccc5)c(Br)c4)c3c2)o1", "inhibition": -0.49}, {"molecule": "c1ccc(Oc2ccc(Nc3ncc(-c4ccccc4)o3)cc2)cc1", "inhibition": 0.49}, {"molecule": "Cc1ccc(NC(=O)c2ccoc2)cc1-c1ccc(C(=O)NCC2CC2)cc1", "inhibition": 2.62}, {"molecule": "C/C(Nc1ccc(S(N)(=O)=O)cc1)=C1/C(=O)Nc2ccccc21", "inhibition": 1.03}, {"molecule": "Fc1ccc(-c2c(-c3ccncc3)nc3n2CCS3)cc1", "inhibition": -1.41}, {"molecule": "O=C(Nc1ccc(Oc2ccc3[nH]c(NC(=O)c4ccccc4)nc3c2)cc1)Nc1cc(C(F)(F)F)ccc1F", "inhibition": 1.66}, {"molecule": "O=C1NC(=O)C(c2cccc(Cl)c2)=C1Nc1ccc(Cl)c(C(=O)O)c1", "inhibition": 2.25}, {"molecule": "NS(=O)(=O)c1ccc(Nc2cc(-c3ccc(O)c(F)c3)n[nH]2)cc1", "inhibition": -1.44}, {"molecule": "COC(=O)Nc1nc2ccc(Sc3ccc(NC(=O)Nc4cc(C(F)(F)F)ccc4F)cc3)cc2[nH]1", "inhibition": -0.85}, {"molecule": "Cc1nnc(-c2ccc(C)c(-c3ccc(C(=O)NCc4ccc(Cl)cc4)cc3)c2)o1", "inhibition": -1.05}, {"molecule": "COc1ccc2ncn(-c3cc(O[C@H](C)c4ccccc4Cl)c(C(N)=O)s3)c2c1", "inhibition": -0.05}, {"molecule": "COc1cc(N2CCN(C(C)C)CC2)ccc1Nc1nc(Nc2ccc(F)cc2C(=O)NC[C@@H](O)CO)c2cc[nH]c2n1", "inhibition": 2.13}, {"molecule": "NS(=O)(=O)c1ccc(N/N=C2\\C(=O)Nc3ccc(-c4cnco4)cc32)cc1", "inhibition": -2.15}, {"molecule": "CN1CCN(CCCNc2nc3ccc(Oc4ccc(NC(=O)Nc5cc(C(F)(F)F)ccc5F)cc4)cc3[nH]2)CC1", "inhibition": -4.72}, {"molecule": "Fc1ccc(-c2ncn(C3CCNCC3)c2-c2ccnc(Oc3ccc(Oc4ccccc4)cc3)n2)cc1", "inhibition": 5.54}, {"molecule": "COc1cc(Nc2ncc3c(C)nc(-c4cccc(Oc5ccccc5)c4)n3n2)cc(OC)c1OC", "inhibition": 0.59}, {"molecule": "CCc1ccc(Oc2nccc(-c3c(-c4ccc(F)cc4)ncn3C3CCNCC3)n2)cc1", "inhibition": 3.26}, {"molecule": "Cc1ccc(C(=O)NC(C)C)cc1-c1ccc(C(=O)NCC2CC2)cc1", "inhibition": -2.65}, {"molecule": "COc1cccc(-n2cnc3c(N/N=C/c4ccncc4)ncnc32)c1", "inhibition": -3.36}, {"molecule": "Fc1ccc(-c2ncn(C3CCNCC3)c2-c2ccnc(Oc3ccc4c(c3)OCO4)n2)cc1", "inhibition": 4.86}, {"molecule": "O=C(NCC1CC1)c1ccc(-c2cccc(C(=O)NC3CC3)c2)cc1", "inhibition": 1.59}, {"molecule": "C#Cc1cccc(Nc2ncnc3ccc(OCCCCNCCS(C)(=O)=O)cc23)c1", "inhibition": 0.57}, {"molecule": "NCc1ccc(-n2c(-c3nonc3N)nc3cnccc32)cc1", "inhibition": 3.49}, {"molecule": "O=C(Nc1n[nH]c2cc(-c3ccccc3)ccc12)C1CC1", "inhibition": 4.46}, {"molecule": "CCS(=O)(=O)c1ccc(OC)c(Nc2ncc(-c3cccc(-c4ccccc4F)c3)o2)c1", "inhibition": -0.86}, {"molecule": "CNC(=O)c1cncc(/C=C/c2c(C)cccc2C)c1", "inhibition": -2.38}, {"molecule": "CCC(=O)Nc1ccc(C)c(-c2ccc(C(=O)NCC3CC3)cc2)c1", "inhibition": 2.3}, {"molecule": "c1ccc(-c2n[nH]cc2-c2ccnc(-c3ccc(OCCN4CCOCC4)cc3)c2)nc1", "inhibition": -2.46}]}]}
